How the values were obtained:
Assay in all cases: DAPPL (digital affinity profiling via proximity ligation, sequencing); 10 mM Tris-HCl pH 7.5, 50 mM NaCl, 1 mM DTT, 4% glycerol, room temperature, 30 min; GST-TFs on glutathione beads, 16-mer random dsDNA library, 0.1% formaldehyde crosslink after washing; high values mean tight binding
FLI1 = target: T1, FLI1 (Homo sapiens, UniProt Q01543 1-452); conditions: protein: recombinant; tags: N-terminal GST; dsDNA, one strand shown
T1 sequence: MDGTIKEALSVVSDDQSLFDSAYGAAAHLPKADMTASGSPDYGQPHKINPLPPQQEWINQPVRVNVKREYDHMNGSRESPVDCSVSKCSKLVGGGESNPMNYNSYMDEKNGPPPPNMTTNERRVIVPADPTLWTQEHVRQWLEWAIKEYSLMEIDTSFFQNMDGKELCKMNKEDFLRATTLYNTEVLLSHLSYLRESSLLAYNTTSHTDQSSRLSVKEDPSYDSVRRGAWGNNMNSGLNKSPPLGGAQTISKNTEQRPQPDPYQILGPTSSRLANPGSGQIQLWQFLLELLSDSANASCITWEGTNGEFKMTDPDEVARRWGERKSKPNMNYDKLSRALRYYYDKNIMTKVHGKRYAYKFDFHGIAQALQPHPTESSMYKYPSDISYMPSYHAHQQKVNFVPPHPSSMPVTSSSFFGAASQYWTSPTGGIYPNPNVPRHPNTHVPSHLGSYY
Procedure, shortened: (§1)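 Binding signal is defined as a hexamer's read frequency for one factor over its frequency for the tag-only sample. To obtain reads, GST-fused human transcription factors were expressed in yeast, captured on glutathione beads, barcoded with DNA and pooled with that sample. Pools met 200 nmole of a 16-mer random double-stranded DNA library in Tris/NaCl/DTT/glycerol buffer for 30 min at room temperature before washing, 0.1% formaldehyde crosslinking, proximity ligation (BsaI/T4 ligase, 1 h, 37 °C), PCR and Illumina NextSeq500 sequencing.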

ELK1 = target: T2, ELK1 (Homo sapiens, UniProt P19419 1-428); conditions: protein: recombinant; tags: N-terminal GST; dsDNA, one strand shown
T2 sequence: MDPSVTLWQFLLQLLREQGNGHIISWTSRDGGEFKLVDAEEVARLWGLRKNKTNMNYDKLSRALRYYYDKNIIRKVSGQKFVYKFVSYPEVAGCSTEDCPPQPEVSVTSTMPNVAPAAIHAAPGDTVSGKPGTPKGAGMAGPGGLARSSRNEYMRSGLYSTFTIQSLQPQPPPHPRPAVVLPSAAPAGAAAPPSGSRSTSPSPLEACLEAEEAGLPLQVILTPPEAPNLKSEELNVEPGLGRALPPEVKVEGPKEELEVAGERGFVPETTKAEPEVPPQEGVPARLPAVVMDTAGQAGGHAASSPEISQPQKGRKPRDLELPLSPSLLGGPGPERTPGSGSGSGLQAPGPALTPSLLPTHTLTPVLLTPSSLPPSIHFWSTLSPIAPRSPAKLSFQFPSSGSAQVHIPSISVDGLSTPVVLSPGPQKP
Procedure, shortened: as §1

GABPA = target: T3, GABPA (Homo sapiens, UniProt Q06546 1-454); conditions: protein: recombinant; tags: N-terminal GST; dsDNA, one strand shown
T3 sequence: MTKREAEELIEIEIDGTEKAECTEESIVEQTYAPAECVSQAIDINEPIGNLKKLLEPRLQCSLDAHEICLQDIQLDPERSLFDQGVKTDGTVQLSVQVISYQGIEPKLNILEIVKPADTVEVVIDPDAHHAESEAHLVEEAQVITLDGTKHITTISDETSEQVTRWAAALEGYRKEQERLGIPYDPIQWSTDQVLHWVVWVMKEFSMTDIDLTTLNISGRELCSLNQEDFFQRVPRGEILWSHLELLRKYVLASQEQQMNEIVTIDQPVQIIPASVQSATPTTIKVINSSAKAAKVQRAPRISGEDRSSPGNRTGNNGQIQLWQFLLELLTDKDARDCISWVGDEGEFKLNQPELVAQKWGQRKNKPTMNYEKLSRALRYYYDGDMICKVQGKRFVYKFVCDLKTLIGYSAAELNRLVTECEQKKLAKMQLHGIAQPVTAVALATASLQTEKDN
Procedure, shortened: as §1

ERG = target: T4, ERG (Homo sapiens, UniProt P11308 1-479); conditions: protein: recombinant; tags: N-terminal GST; dsDNA, one strand shown
T4 sequence: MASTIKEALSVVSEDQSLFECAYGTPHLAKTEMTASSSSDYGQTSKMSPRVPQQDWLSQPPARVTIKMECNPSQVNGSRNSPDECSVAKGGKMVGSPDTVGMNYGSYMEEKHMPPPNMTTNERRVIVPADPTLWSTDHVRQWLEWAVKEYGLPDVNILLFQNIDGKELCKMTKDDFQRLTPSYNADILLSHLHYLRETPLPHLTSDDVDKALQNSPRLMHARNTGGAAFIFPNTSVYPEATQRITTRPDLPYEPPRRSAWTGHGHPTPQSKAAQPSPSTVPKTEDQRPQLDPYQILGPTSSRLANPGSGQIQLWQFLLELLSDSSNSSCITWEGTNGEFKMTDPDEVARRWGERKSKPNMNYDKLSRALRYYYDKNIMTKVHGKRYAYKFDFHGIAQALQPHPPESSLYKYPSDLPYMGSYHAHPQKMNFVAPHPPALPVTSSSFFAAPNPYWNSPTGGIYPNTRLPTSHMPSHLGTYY
Procedure, shortened: as §1

ELF1 = ELF1 (Homo sapiens, UniProt P32519 1-619); conditions: protein: recombinant; tags: N-terminal GST; dsDNA, one strand shown
Procedure, shortened: as §1

EHF = target: T5, EHF (Homo sapiens, UniProt Q9NZC4 1-300); conditions: protein: recombinant; tags: N-terminal GST; dsDNA, one strand shown
T5 sequence: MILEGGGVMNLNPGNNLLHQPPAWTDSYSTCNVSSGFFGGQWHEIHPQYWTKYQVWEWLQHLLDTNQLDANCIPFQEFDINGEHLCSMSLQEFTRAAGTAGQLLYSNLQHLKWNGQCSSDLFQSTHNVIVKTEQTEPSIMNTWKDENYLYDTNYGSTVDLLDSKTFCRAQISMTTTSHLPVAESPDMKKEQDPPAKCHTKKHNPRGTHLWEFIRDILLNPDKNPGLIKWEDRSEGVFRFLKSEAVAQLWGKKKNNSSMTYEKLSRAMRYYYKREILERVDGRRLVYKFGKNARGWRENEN
Procedure, shortened: as §1

SPI1 = SPI1 (Homo sapiens, UniProt P17947 1-270); conditions: protein: recombinant; tags: N-terminal GST; dsDNA, one strand shown
Procedure, shortened: as §1

SPIB = SPIB (Homo sapiens, UniProt Q01892 1-262); conditions: protein: recombinant; tags: N-terminal GST; dsDNA, one strand shown
Procedure, shortened: as §1

ELK3 = target: T6, ELK3 (Homo sapiens, UniProt P41970 1-407); conditions: protein: recombinant; tags: N-terminal GST; dsDNA, one strand shown
T6 sequence: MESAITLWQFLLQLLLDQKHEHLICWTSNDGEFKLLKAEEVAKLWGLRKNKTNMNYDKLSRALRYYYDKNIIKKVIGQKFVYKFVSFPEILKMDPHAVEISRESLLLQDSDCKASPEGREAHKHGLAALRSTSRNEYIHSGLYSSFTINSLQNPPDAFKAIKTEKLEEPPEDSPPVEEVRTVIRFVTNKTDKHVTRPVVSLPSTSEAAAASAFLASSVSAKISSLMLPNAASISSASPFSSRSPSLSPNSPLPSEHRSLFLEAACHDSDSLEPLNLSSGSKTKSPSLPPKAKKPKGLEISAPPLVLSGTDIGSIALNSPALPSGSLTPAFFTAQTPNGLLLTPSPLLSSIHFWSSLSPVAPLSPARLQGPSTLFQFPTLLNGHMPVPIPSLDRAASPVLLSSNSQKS
Procedure, shortened: as §1

FEV = target: T7, FEV (Homo sapiens, UniProt Q99581 1-238); conditions: protein: recombinant; tags: N-terminal GST; dsDNA, one strand shown
T7 sequence: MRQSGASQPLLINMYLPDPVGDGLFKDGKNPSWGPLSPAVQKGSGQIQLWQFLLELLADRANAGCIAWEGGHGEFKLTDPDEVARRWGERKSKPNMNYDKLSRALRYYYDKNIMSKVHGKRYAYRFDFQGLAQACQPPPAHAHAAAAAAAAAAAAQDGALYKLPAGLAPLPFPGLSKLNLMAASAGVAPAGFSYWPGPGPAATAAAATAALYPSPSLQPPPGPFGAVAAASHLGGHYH
Procedure, shortened: as §1

ETV5 = ETV5 (Homo sapiens, UniProt P41161 1-510); conditions: protein: recombinant; tags: N-terminal GST; dsDNA, one strand shown
Procedure, shortened: as §1

HSF1 = HSF1 (Homo sapiens, UniProt Q00613 1-529); conditions: protein: recombinant; tags: N-terminal GST; chain copies: 3; dsDNA, one strand shown
Procedure, shortened: as §1

SPIC = target: T8, SPIC (Homo sapiens, UniProt Q8N5J4 1-248); conditions: protein: recombinant; tags: N-terminal GST; dsDNA, one strand shown
T8 sequence: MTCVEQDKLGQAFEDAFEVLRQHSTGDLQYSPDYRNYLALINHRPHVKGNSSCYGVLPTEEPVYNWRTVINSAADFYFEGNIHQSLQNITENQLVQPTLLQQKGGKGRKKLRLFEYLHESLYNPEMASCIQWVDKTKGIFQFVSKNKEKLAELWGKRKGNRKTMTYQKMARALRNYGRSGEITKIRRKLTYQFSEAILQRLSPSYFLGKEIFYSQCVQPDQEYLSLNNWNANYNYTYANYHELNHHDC
Procedure, shortened: as §1

ELF4 = ELF4 (Homo sapiens, UniProt Q99607 1-663); conditions: protein: recombinant; tags: N-terminal GST; dsDNA, one strand shown
Procedure, shortened: as §1

ELK4 = target: T9, ELK4 (Homo sapiens, UniProt P28324-2 1-405); conditions: protein: recombinant; tags: N-terminal GST; dsDNA, one strand shown
T9 sequence: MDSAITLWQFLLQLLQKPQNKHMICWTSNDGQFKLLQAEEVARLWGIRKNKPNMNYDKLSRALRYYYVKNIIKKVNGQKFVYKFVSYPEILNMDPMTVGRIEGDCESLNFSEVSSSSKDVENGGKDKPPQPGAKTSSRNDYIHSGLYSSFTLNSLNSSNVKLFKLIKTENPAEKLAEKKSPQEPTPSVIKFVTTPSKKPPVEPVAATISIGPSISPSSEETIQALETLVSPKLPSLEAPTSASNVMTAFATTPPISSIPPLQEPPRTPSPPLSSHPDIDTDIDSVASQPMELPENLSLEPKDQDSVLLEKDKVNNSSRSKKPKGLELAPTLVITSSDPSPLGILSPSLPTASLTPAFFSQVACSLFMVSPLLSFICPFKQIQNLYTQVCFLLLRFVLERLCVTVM
Procedure, shortened: as §1

ETV2 = target: T10, ETV2 (Homo sapiens, UniProt O00321 1-342); conditions: protein: recombinant; tags: N-terminal GST; dsDNA, one strand shown
T10 sequence: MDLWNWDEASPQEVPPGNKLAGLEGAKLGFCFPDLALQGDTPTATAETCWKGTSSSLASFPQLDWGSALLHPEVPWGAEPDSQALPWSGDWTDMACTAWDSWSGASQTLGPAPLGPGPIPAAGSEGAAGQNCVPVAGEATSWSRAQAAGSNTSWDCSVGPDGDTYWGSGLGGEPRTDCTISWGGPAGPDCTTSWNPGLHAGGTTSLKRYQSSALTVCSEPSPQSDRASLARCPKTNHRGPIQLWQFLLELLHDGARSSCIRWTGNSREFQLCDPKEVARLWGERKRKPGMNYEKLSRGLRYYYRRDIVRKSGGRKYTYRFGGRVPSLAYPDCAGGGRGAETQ
Procedure, shortened: as §1

ELF3 = target: T11, ELF3 (Homo sapiens, UniProt P78545 1-371); conditions: protein: recombinant; tags: N-terminal GST; dsDNA, one strand shown
T11 sequence: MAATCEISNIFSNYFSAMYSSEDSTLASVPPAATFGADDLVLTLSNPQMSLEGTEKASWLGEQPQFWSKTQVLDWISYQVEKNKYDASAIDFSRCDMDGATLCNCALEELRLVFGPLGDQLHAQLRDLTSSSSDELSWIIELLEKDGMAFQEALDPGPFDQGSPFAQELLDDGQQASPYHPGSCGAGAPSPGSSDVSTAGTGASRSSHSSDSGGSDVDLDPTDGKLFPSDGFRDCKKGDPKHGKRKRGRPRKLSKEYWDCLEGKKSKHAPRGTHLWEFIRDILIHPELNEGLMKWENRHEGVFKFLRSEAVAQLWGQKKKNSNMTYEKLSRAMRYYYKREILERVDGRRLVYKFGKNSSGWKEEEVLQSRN
Procedure, shortened: as §1

CRX = CRX (Homo sapiens, UniProt O43186 1-299); conditions: protein: recombinant; tags: N-terminal GST; dsDNA, one strand shown
Procedure, shortened: as §1

ETV1 = ETV1 (Homo sapiens, UniProt P50549 1-477); conditions: protein: recombinant; tags: N-terminal GST; dsDNA, one strand shown
Procedure, shortened: as §1

CRX, sequence (O43186 whole entry): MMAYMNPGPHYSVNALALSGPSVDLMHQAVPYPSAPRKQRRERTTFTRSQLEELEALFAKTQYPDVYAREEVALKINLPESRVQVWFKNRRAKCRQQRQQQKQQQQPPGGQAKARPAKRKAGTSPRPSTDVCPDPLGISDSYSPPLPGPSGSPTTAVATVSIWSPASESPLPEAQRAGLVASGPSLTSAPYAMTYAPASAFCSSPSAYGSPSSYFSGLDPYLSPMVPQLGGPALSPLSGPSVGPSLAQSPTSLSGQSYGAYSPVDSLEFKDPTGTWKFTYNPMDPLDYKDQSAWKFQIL
ELF1, sequence (P32519 whole entry): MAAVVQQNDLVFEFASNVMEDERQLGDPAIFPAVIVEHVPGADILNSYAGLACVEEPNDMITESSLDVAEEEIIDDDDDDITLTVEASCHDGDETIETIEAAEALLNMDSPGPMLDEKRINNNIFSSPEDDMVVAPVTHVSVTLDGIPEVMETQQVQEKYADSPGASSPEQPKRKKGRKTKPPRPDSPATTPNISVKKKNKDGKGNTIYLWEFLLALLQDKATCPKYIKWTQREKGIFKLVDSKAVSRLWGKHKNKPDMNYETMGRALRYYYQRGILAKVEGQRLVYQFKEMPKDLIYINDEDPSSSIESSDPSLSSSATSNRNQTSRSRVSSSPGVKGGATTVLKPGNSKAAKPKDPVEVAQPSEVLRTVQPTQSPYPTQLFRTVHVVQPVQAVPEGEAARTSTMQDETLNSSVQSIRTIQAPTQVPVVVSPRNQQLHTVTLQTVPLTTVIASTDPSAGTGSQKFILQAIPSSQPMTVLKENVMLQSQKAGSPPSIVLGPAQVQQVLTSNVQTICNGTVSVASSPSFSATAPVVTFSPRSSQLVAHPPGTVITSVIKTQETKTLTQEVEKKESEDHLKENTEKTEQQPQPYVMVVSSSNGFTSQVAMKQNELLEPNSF
ETV1, sequence (P50549 whole entry): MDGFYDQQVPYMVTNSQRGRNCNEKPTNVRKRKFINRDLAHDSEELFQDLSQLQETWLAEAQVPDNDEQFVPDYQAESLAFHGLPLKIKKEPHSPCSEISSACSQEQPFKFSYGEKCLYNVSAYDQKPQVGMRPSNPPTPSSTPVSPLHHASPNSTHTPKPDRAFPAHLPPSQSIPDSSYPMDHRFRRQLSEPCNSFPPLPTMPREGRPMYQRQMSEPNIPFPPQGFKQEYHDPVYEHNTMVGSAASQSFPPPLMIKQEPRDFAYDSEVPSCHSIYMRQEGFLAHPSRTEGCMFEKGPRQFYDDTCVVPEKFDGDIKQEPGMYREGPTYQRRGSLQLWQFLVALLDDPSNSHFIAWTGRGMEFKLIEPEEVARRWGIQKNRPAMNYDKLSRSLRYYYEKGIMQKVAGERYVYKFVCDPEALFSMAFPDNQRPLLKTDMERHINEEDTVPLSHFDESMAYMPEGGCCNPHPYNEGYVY
SPIB, sequence (Q01892 whole entry): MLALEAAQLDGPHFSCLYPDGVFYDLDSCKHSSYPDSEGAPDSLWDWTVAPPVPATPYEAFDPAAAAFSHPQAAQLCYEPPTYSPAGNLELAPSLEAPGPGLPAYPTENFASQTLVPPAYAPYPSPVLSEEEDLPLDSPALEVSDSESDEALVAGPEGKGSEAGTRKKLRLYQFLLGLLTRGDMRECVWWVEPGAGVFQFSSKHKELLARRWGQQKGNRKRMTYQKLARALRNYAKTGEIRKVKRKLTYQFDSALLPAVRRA
ELF4, sequence (Q99607 whole entry): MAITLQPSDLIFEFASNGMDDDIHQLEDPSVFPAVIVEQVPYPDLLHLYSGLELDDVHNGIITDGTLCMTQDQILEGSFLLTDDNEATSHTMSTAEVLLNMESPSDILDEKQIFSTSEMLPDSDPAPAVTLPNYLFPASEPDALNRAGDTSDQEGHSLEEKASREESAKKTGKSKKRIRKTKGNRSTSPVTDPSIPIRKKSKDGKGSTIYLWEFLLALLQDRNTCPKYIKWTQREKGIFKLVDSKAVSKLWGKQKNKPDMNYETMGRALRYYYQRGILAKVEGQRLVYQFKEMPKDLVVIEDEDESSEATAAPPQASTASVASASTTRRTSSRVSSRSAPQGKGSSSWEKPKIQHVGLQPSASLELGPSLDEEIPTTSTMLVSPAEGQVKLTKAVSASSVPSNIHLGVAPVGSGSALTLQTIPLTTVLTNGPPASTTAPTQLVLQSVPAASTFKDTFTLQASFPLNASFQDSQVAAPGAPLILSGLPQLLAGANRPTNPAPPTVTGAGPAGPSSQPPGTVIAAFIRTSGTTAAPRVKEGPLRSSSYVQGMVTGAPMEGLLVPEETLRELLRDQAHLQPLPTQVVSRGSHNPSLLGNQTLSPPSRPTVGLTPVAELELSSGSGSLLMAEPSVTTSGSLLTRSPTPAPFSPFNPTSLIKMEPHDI
HSF1, sequence (Q00613 whole entry): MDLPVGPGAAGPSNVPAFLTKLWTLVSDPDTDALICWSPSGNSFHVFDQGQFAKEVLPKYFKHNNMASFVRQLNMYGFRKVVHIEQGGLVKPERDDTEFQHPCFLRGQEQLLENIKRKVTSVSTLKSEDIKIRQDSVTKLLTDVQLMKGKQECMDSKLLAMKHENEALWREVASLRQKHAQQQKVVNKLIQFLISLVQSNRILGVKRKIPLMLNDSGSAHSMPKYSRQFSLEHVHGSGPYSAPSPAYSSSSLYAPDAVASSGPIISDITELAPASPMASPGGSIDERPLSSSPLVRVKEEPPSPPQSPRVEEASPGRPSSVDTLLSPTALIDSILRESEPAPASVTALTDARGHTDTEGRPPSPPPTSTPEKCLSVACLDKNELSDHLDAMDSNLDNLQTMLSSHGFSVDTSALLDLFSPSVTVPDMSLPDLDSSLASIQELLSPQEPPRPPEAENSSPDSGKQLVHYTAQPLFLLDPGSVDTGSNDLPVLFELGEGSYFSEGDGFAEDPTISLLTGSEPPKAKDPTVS
ETV5, sequence (P41161 whole entry): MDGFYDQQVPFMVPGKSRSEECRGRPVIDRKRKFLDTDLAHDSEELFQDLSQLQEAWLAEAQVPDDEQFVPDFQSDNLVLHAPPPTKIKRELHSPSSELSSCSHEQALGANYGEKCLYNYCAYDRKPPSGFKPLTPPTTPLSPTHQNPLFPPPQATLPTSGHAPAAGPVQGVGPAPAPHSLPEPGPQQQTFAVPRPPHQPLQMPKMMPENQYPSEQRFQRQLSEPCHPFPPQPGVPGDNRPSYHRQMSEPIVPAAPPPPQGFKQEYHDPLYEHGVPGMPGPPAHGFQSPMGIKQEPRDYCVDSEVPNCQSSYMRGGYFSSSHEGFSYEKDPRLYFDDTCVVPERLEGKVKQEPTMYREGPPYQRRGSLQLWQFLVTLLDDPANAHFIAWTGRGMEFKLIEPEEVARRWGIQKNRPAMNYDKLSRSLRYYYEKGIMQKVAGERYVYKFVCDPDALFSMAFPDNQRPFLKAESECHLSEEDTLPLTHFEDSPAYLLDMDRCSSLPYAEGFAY

With GTTCTC as the sequence, how does the binding signal (FLI1) read?
Its binding signal is 1.36 fold enrichment (6-mer frequency, TF over GST control).

And the binding signal (ELK1)?
The binding signal was 1.18 fold enrichment (6-mer frequency, TF over GST control).

And the binding signal (GABPA)?
The binding signal was 1.4 fold enrichment (6-mer frequency, TF over GST control).

And the binding signal (ERG)?
Its binding signal is 1.27 fold enrichment (6-mer frequency, TF over GST control).

And the binding signal (ELF1)?
Its binding signal is 1.28 fold enrichment (6-mer frequency, TF over GST control).

And the binding signal (EHF)?
The binding signal was 1.22 fold enrichment (6-mer frequency, TF over GST control).

What about the binding signal (SPI1) of the same sequence?
The binding signal was 1.33 fold enrichment (6-mer frequency, TF over GST control).

And the binding signal (SPIB)?
The binding signal was 1.35 fold enrichment (6-mer frequency, TF over GST control).

What about the binding signal (ELK3) of the same sequence?
The binding signal was 1.19 fold enrichment (6-mer frequency, TF over GST control).

What about the binding signal (FEV) of the same sequence?
Its binding signal is 1.32 fold enrichment (6-mer frequency, TF over GST control).

What about the binding signal (ETV5) of the same sequence?
The binding signal was 1.32 fold enrichment (6-mer frequency, TF over GST control).

What about the binding signal (HSF1) of the same sequence?
Its binding signal is 2.29 fold enrichment (6-mer frequency, TF over GST control).

And the binding signal (SPIC)?
The binding signal was 1.36 fold enrichment (6-mer frequency, TF over GST control).

And the binding signal (ELF4)?
The binding signal was 1.28 fold enrichment (6-mer frequency, TF over GST control).

What about the binding signal (ELK4) of the same sequence?
Its binding signal is 1.27 fold enrichment (6-mer frequency, TF over GST control).

And the binding signal (ETV2)?
Its binding signal is 1.33 fold enrichment (6-mer frequency, TF over GST control).

What about the binding signal (ELF3) of the same sequence?
Its binding signal is 1.3 fold enrichment (6-mer frequency, TF over GST control).

And the binding signal (CRX)?
Its binding signal is 1.28 fold enrichment (6-mer frequency, TF over GST control).

What about the binding signal (ETV1) of the same sequence?
The binding signal was 1.34 fold enrichment (6-mer frequency, TF over GST control).
